Sm TGR block – inhibitors of Schistosoma mansoni thioredoxin glutathione reductase; 360,000 compounds, 3% hits; purified TGR, DTNB reduction, TNB absorbance 405 nm; Potency, µM (series often up to 114 µM), for inactives: at the top dose activity change, negative = inhibition, actives largely listed as inhibitors; further: on the % scale 0 is the no-effect control and ±100 the full control effect; nearly all actives have a fitted effect of over 60% in size
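TGR 20 nM + NADPH 100 uM (dispensed conc.), cpd preinc 15 min RT; start with NADPH (500 uM addition) then DTNB (15 mM addition). Kinetic TNB absorbance, 405 nm filter. Four-parameter Hill fit across titration.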
SARS PLpro yeast – SARS-CoV PLP inhibition in yeast; S. cerevisiae expressing SARS-CoV PLpro, growth rescue; 330,000 compounds, 0.19% hits; Potency, µM (series often up to 32.9 µM), without a hit: at the top dose activity, positive = growth rescue, usual class: activators; calls by dose curve; further: 0% is about no effect; nearly all actives have a fitted effect of over 55% in size
Pf growth 96h – inhibits malaria parasite growth, 96 h; P. falciparum luciferase reporter growth, 96 h; 320,000 compounds, 6.9% hits; Potency, µM (top dose mostly 28.7 µM), without a hit: at the highest dose activity change, negative = inhibition, hits mostly inhibitors; AID 504834; further: on the % scale 0 is the no-effect control and ±100 the full control effect
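Cell-based qHTS: luciferase-tagged P. falciparum in erythrocytes (2% hematocrit, 0.05% parasitemia final) incubated with compounds for 96 hours, 37 C, 5% CO2; luciferase detection reagent then added and luminescence measured.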
Pf growth 48h – inhibits P. falciparum growth in the first generation, 48 h. 310,000 compounds, 5.9% hits. Potency, µM (series often up to 28.7 µM), for inactives: at the top dose activity change, negative = inhibition, actives largely listed as inhibitors. P. falciparum luciferase growth in erythrocytes, 48 h; further: on the % scale 0 is the no-effect control and ±100 the full control effect
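Here the parasites carry a stable luciferase gene and grow inside erythrocytes in Albumax-based RPMI medium with compound for one erythrocytic cycle. Activity is scored as loss of luminescent signal.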
* hit, by the source's call; [ ] = another dose, or the depositor's remark. An excerpt weighted towards active compounds, which were near 12% of everything screened. Unless noted, the call rests on the fitted dose curve; in most records, active means well fitted curve in the direction sought with a large enough effect; inconclusive means small, poorly fitted or top-dose-only effect, or another doubt; inactive means no such curve, though single readings can be large; an effect the other way counts as inactive or inconclusive. Potency means the concentration at half of the fitted maximal effect.

O=C(N1CCOCC1)N1CCN(S(=O)(=O)c2cccc([N+](=O)[O-])c2)CC1 was read as Sm TGR block -5%, Pf growth 96h 28% and Pf growth 48h 17%.
For COCC(=O)N1CCCC(C(=O)c2ccc(-c3ccccc3)cc2)C1 (stereo not drawn) the results were Sm TGR block 28µM*, SARS PLpro yeast -12%, Pf growth 96h -6% and Pf growth 48h -6%.
Screening Cc1cc(C)c(NC(=O)CN2CCN(c3ccccn3)CC2)c(C)c1 returned Sm TGR block -13%, SARS PLpro yeast 8%, Pf growth 96h 3% and Pf growth 48h -5%.
Screening CN(C)CCCNC(=O)/C(=C/c1ccc(-c2ccc([N+](=O)[O-])cc2)o1)NC(=O)c1ccccc1 returned Sm TGR block 0%, SARS PLpro yeast -1%, Pf growth 96h inconclusive and Pf growth 48h inconclusive.
For COc1ccc(-c2nc(CSCC(=O)N3CCc4ccccc4C3)c(C)o2)cc1OC the results were Sm TGR block 32µM*, SARS PLpro yeast 4%, Pf growth 96h inconclusive and Pf growth 48h inconclusive.
`COc1cccc(C2=CC(=O)C[C@H](c3ccc(Cl)cc3)C2)c1OC` gave Sm TGR block 21%, SARS PLpro yeast 3%, Pf growth 96h -11% and Pf growth 48h inconclusive.
COc1cc(S(=O)(=O)Nc2ccc3nc(C)sc3c2)ccc1NC(C)=O was read as Sm TGR block 5%, SARS PLpro yeast -3%, Pf growth 96h inconclusive and Pf growth 48h -27%.
CCOc1ccc(CCNC(=O)CN2C(=O)COc3ccc(S(=O)(=O)N(CC)CC)cc32)cc1 was read as Sm TGR block -11%.
`c1ccc(CC2CCN(Cc3ccccn3)CC2)cc1` gave SARS PLpro yeast 0%, Pf growth 96h -11% and Pf growth 48h inconclusive.
`O=C(COc1ccc([N+](=O)[O-])cc1)Nc1nc2c(s1)CCCC2` gave Sm TGR block 1%.
Cn1nccc1C(=O)N1CCCC(C(=O)c2ccc(C(F)(F)F)cc2)C1 (stereo not drawn) was read as Sm TGR block 6%, SARS PLpro yeast -1%, Pf growth 96h 15µM* and Pf growth 48h 28%.
For CN(C)C(=O)Cn1c(SCC(=O)NCc2ccc3c(c2)OCO3)nc2ccccc21 the results were Sm TGR block 1%, SARS PLpro yeast -12%, Pf growth 96h 90% and Pf growth 48h 2%.
`COc1cccc(C(=O)CSc2nnc(CNc3nc(-c4ccccc4)cs3)n2C)c1` gave Sm TGR block -8%, SARS PLpro yeast -6%, Pf growth 96h 20% and Pf growth 48h inconclusive.
`Brc1ccc(OCc2ccccc2)c(CNCc2ccncc2)c1` gave Sm TGR block -2%, SARS PLpro yeast -24%, Pf growth 96h 0.41µM* and Pf growth 48h 9.3µM*.
For COc1ccccc1CNC(=O)COC(=O)/C=C/c1ccc2ccccc2n1 the results were SARS PLpro yeast 3%.
Screening Cc1cccn2c(=O)c(C(=O)N3CCN(c4ccccc4)CC3)cnc12 returned Sm TGR block 9%.
Cc1ccc(NC(=O)CN2C(=O)N/C(=C\c3cccn3-c3cccc(C(=O)O)c3)C2=O)cc1 was read as Sm TGR block -22%, SARS PLpro yeast 1%, Pf growth 96h 31% and Pf growth 48h 23%.
For O=C(CSc1ccccc1F)NCC1(N2CCCCC2)CCCCC1 the results were Sm TGR block -3%, SARS PLpro yeast 3%[6.58 µM], Pf growth 96h inconclusive and Pf growth 48h -16%.
`CCN(CC)Cc1oc(-c2ccccc2)cc1C(=O)O` gave Sm TGR block 50µM*, SARS PLpro yeast 1%, Pf growth 96h inconclusive and Pf growth 48h 8%.
`C=Cc1ccc(Cn2nc(-c3ccc(C)c(S(=O)(=O)N(CC)CC)c3)ccc2=O)cc1` gave Sm TGR block 0%.
COc1ccc(C(=O)NC(C)c2cccnc2)cc1S(=O)(=O)N(C)Cc1ccccc1 (stereo not drawn) was read as SARS PLpro yeast 1%.
For Cc1ccc(S(=O)(=O)NCCSc2nnnn2-c2ccc(C(N)=O)cc2)cc1 the results were Sm TGR block -3%, SARS PLpro yeast -1%, Pf growth 96h inconclusive and Pf growth 48h inconclusive.
Screening CCOC(=O)c1c(NC(=O)CN2CCN(C)CC2)sc(C(=O)Nc2ccccc2)c1C returned Sm TGR block -2%, SARS PLpro yeast -1%, Pf growth 96h 0% and Pf growth 48h 13µM*.
`Cc1ccc(OCC(=O)Nc2ccc(S(=O)(=O)N3CCN(C)CC3)cc2)cc1` gave Sm TGR block inconclusive, SARS PLpro yeast -14%, Pf growth 96h inconclusive and Pf growth 48h inconclusive.
CN(CCOc1ccc(-c2ccn(S(=O)(=O)c3cccc4ccccc34)n2)cc1)c1ccccn1 was read as Sm TGR block -8%, SARS PLpro yeast inconclusive, Pf growth 96h 9.3µM* and Pf growth 48h 10µM*.
For Cc1ccc(N(NC(=O)C(O)(c2ccccc2)c2ccccc2)C(=O)CCl)cc1 the results were Sm TGR block 6.3µM*, SARS PLpro yeast -15%, Pf growth 96h inconclusive and Pf growth 48h 5.2µM*.
O=C(NC1(C(F)(F)F)NC(=O)N(CCc2ccccc2)C1=O)c1ccccc1Cl (stereo not drawn) was read as Sm TGR block -3%.
Screening O=C(Nc1ccc(CN2CCOCC2)cc1)c1ccco1 returned Sm TGR block 1%, SARS PLpro yeast -2%, Pf growth 96h 59% and Pf growth 48h 234%.
Screening C1CN(CC2CCN(c3nc4nonc4nc3N3CCSCC3)CC2)CCO1 returned Sm TGR block 28µM*, SARS PLpro yeast 0%, Pf growth 96h -29% and Pf growth 48h 7%.
Screening CCOC(=O)C1CCCCN1Cc1cccc(C(F)(F)F)c1 (stereo not drawn) returned Sm TGR block 10%, SARS PLpro yeast 9% and Pf growth 96h -23%.
Screening Cc1cc(=O)[nH]c2nnc(SCC(=O)Nc3ccc(OC(F)(F)F)cc3)n12 returned Sm TGR block 4%.
COc1ccccc1CNC(=O)c1c(-c2ccccc2)nn(-c2ccccc2)c1C was read as Sm TGR block -5%, SARS PLpro yeast 3% and Pf growth 96h 9.3µM*.
For S=c1sc2c(N3CCOCC3)ncnc2n1-c1ccccc1 the results were Sm TGR block 3%, SARS PLpro yeast 16% and Pf growth 96h 15µM*.
`COCCN1CCCC(CNCc2cn(C)nc2-c2ccc(Oc3ccccc3)cc2)C1` (stereo not drawn) gave Sm TGR block -7%, SARS PLpro yeast 0%, Pf growth 96h inconclusive and Pf growth 48h 6.6µM*.
`O=C1CCN(c2ccc([N+](=O)[O-])cc2F)CC1` gave Sm TGR block 40µM*, SARS PLpro yeast 0%, Pf growth 96h 57% and Pf growth 48h 276%.
Cc1cc(C)c([N+](=O)[O-])cc1-c1ccc(/C=N/c2c(-c3ccco3)nc3ccccn23)o1 was read as Sm TGR block 40µM*, SARS PLpro yeast -5%, Pf growth 96h inconclusive and Pf growth 48h inconclusive.

From PubChem BioAssay
